Screens from PubChem.
hcDAF-12 act = H. contortus DAF-12 activation, primary screen; HEK293 hcDAF-12 lit1-tk-luc reporter, luminescence; 0% DMSO, 100% Δ7-dafachronic acid; activation, % at 6.8 µM; 370,000 compounds, 1.4% hits;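 active means activation above the mean of all tested compounds plus 3 SD, cut at about 5.5% in these data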;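 further: 100% = response to 3 µM Δ7-dafachronic acid high control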
SMARCA2 activ = increases SMARCA2 function in MMTV reporter cells | MG213 cells, MMTV-luciferase reporter, dexamethasone, overnight | activation, % at 9.1 µM | 370,000 compounds, 1% hits; in the data active means activation above about 7.8%;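 further: 0% = vehicle wells and 100% = reference activator wells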
DAX1 inh-1 = inhibitors of human orphan nuclear receptor DAX1 (NR0B1) | P51843 | HEK293 Gal4-DAX1 luciferase reporter, luminescence | inhibition, % at 6.75 µM | 340,000 compounds, 0.99% hits;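 active means inhibition above the mean over all tested compounds plus 3 SD, cut at about 4.2% in these data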;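 further: 0% = DAX1-transfected cells with DMSO and 100% = empty-vector control cells with DMSO; inhibition shows as a rise in luminescence from relieved DAX1 repression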
Target sequence (P51843 207-470 limits assumed): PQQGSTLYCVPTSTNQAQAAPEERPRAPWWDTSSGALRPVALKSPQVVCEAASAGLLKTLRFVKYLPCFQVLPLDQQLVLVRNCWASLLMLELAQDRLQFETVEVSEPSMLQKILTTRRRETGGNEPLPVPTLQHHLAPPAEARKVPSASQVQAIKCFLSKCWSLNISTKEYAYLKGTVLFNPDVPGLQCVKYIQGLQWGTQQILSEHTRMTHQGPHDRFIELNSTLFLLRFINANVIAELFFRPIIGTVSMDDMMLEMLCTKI
hgDAF12 agonist = agonists of H. glycines DAF-12 nuclear receptor; AID 687014; 370,000 compounds, 1.8% hits; HEK293 GAL4-hgDAF12 UAS-luciferase reporter, agonist luminescence; normalized to butyrate control; activation, % at 6.8 µM;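 active means activation above a cutoff set at the mean of all screened compounds plus 3 SD, cut at about 10% in these data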;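 further: 0% = DMSO wells and 100% = sodium butyrate wells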
ssDAF-12 act = activators of S. stercoralis DAF-12 nuclear receptor; HEK293 ssDAF-12/GRIP1 lit1-tk-luc reporter, luminescence; % of 3 µM dafachronic acid response; activation, % at 6.8 µM; 370,000 compounds, 1% hits; AID 652126;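 active means activation above the mean over all tested compounds plus 3 SD, cut at about 0.9% in these data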;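 further: 0% = DMSO-only wells and 100% = 3 µM delta7-dafachronic acid wells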
DAX1 inh-2 = inhibitors of DAX1 repression of SF-1 activated StAR promoter; HEK293T StAR-luciferase reporter, SF-1/DAX-1 repression relief; 370,000 compounds, 1.1% hits; AID 652010; inhibition, % at 6.8 µM;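 active means inhibition above the mean over all tested compounds plus 3 SD, cut at about 3.6% in these data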;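 further: 0% = DAX-1 cells with DMSO and 100% = cells lacking DAX-1 with DMSO; higher inhibition means more luminescence from relief of DAX-1 repression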
SMARCA2 conf = confirmation of SMARCA2 (BRM) function activators | shares compounds with SMARCA2 activ | 3,500 compounds, 30% hits | MG213 cells, MMTV-luciferase with dexamethasone, luminescence, overnight; MG213 cells expressing E1A, Rb sequestered; DMSO wells 0%, reference activator 100% | activation, % at 9.1 µM;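 active means activation above its plate's cutoff, the mean activation of tested wells plus 3 SD, cut at about 7.9% in these data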
GAL4-VP16 Luc = activates GAL4-VP16 luciferase, flagging SMARCA2 activator hits; activation, % at 9.1 µM; HEK293 GAL4-VP16 pG5luc reporter, luciferase luminescence; scaled: DMSO wells 0%, SAHA wells 100%; AID 686939; 3,500 compounds, 41% hits; shares compounds with SMARCA2 activ;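 active means activation above the solvent-only control well mean plus 3 SD, averaged across control plates, cut at about 5.2% in these data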
Active calls of the source: *; nt = not tested or not shown. This is a sample that favours compounds with a hit; in the whole collection about 4.8% have one here.

SMILES	hcDAF-12 act	SMARCA2 activ	DAX1 inh-1	hgDAF12 agonist	ssDAF-12 act	DAX1 inh-2	SMARCA2 conf	GAL4-VP16 Luc
Brc1ccc(NC2=Nc3ccccc3CC2)cc1	3	8	1	4	-1	2	nt	nt
O=C(NC1CCCCC1)c1n[nH]c2c1CC(c1ccccc1)CC2 (configuration not stated)	1	8.0*	4	3	0	2	3	12*
Cc1[nH]c2ccccc2c1-c1csc(N)n1	1	0	-1	2	-1	-1	nt	nt
Cc1ccc(C(=O)N2CCC[C@@H]2C(=O)N2CCC[C@H]2C(=O)NCc2ccccc2)cc1C	0	-1	nt	0	-1	-1	nt	nt
C#CCCC(=O)O[C@H]1CCC[C@@]2(C(=O)N(Cc3ccccc3)c3ccccc32)[C@H]1NC(=O)CCc1ccccc1	-3	-3	nt	-2	0	0	nt	nt
O=C(COc1ccccc1)NNC(=O)c1cc2ccccc2o1	0	9.6*	1	1	-1	1	1	2
COc1ccc(OCCC(=O)OCC(=O)NCc2ccccc2)cc1	0	9.8*	3	-1	-1	0	-1	2
CN1CCc2c(sc3c2C(=O)NC(c2cccc(OC(=O)c4cccs4)c2)N3)C1 (configuration not stated)	5	14*	2	8	-2	3	2	11*
O=[N+]([O-])c1ccc(SCCc2ccncc2)cc1	-2	-1	2	0	-1	-1	nt	nt
O=c1cc(-c2ccccc2F)oc2ccccc12	1	13*	0	11*	-1	2	6	7.7*
CCOc1ccc2nc(NC(=O)CSc3cn[nH]n3)sc2c1	3	12*	1	10	1	1	8.2*	13*
COc1ccc(S[C@]2(C(=O)N(C)C)CC(=O)N(S(=O)(=O)c3ccc(F)cc3)[C@@H]2c2ccc(OC)cc2)cc1	-3	-4	nt	-2	-1	-2	nt	nt
O=C(COC(=O)CCS(=O)(=O)c1ccccc1)Nc1cc(S(=O)(=O)N2CCCCC2)ccc1Cl	0	8.8*	0	-2	-1	1	3	0
Cc1sc2nc(CN3CCCCC3)nc(Nc3ccc4c(c3)OCCO4)c2c1C	0	9.2*	0	2	-1	1	11*	-1
COc1cc(C(=O)NCCOc2cccc3cccnc23)cc(OC)c1OC	-3	11*	1	-2	-3	-3	-6	4
CCOC(=O)NC(=O)/C(C#N)=C\Nc1ccc(Cl)cc1Cl	2	9.0*	0	5	0	1	1	7.9*
COc1ccccc1/C=C/c1ccc2cccc(O)c2n1	6	6	3	5	0	1	nt	nt
CNC(=O)C(=O)NCC1OCCN1S(=O)(=O)c1ccc(C)cc1 (configuration not stated)	-1	-2	1	0	-1	0	nt	nt
CC(C)(C)c1ccc(C(=O)Nc2cc(Cl)ccc2-c2nn[nH]n2)cc1	3	nt	nt	1	-1	nt	nt	nt
COc1ccc(CNC(=O)c2ccc(CS(=O)(=O)c3ccc(OC)cc3)o2)cc1	0	-2	1	-2	-2	0	nt	nt
CN1CCc2c(sc3c2C(=O)NC(c2ccco2)N3)C1 (configuration not stated)	-1	-2	1	-1	-2	-1	nt	nt
COc1ccc(-n2c(SCC(=O)Nc3ccc(OCc4ccccc4)cc3)nnc2-c2ccc(C)cc2)cc1	-1	-2	nt	10	-1	-1	nt	nt
COc1ccc(N=C2C(=Nc3ccc(OC)cc3)N(c3ccc(OC)cc3)C(=S)N2C(=O)c2ccc(OC)cc2)cc1	2	1	1	3	-1	1	nt	nt
CCOc1cccc(/C=C/c2ccc3cccc(O)c3n2)c1OC	3	14*	1	10	-1	0	-9	28*
